Many of the other results were omitted from the sample, so hits are more common in it than they were.
ERK EGF block: EGF-driven ERK pathway inhibition | 130,000 tested, 0.41% active | AID 1454 | HEK293-V1b, EGF-stimulated phospho-ERK AlphaScreen | Potency, µM (doses to about 11.5 µM), for inactives: at the highest dose activity change, negative = inhibition, usual class: inhibitors;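 further: plate controls were stimulated vehicle wells for no effect and unstimulated vehicle basal for full effect; nearly all actives have a fitted effect of over 55% in size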
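Phospho-ERK1/2 measured by AlphaScreen (SureFire) after 5 min 25 nM EGF stimulation of V1b-expressing HEK293 cells preincubated 30 min at 37C with titrated compounds; data scaled to DMSO and EGF controls, Hill-fitted AC50.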
NPSR antag: neuropeptide S receptor (human) antagonism, cAMP; CHO-NPSR cells, cAMP TR-FRET, antagonist mode; Q6W5P4; Potency, µM (highest dose often 38.3 µM), without a hit: at the top dose activity change, negative = inhibition, hits mostly inhibitors; 220,000 tested, 1% active; AID 1461; further: nearly all actives have a fitted effect of over 50% in size
Target sequence (Q6W5P4 whole entry, looked up): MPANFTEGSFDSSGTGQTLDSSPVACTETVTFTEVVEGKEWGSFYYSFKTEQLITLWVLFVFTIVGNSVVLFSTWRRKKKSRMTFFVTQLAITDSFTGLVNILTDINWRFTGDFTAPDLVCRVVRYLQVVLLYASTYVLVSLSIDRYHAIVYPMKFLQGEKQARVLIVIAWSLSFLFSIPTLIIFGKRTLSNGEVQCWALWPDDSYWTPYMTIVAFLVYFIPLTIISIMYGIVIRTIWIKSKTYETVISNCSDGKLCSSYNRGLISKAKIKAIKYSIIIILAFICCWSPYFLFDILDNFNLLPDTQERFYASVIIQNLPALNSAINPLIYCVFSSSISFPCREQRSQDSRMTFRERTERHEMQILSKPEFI
Starred values were filed as active, the others as inactive; ? = inconclusive; . = not tested or not shown; [ ] = dose if it differs, or a comment. The call rests on the fitted dose curve; in most records, active means well fitted curve in the direction sought with a large enough effect; inconclusive means small, poorly fitted or top-dose-only effect, or another doubt; inactive means no such curve, though single readings can be large; an effect the other way counts as inactive or inconclusive. Unless noted, on the % scale 0 is the no-effect control and ±100 the full control effect; potency means the concentration at half of the fitted maximal effect.

SMILES	ERK EGF block	NPSR antag
C[C@H]1C=C2C=C[C@H](C)[C@H](CC[C@@H]3C[C@@H](O)CC(=O)O3)[C@H]2[C@@H](OC(=O)[C@@H](C)CCO)C1	-3.7%	.
COc1ccc2c(c1)C(=O)[C@@H](OC(=O)Nc1ccc(C)c(Br)c1)[C@H](c1ccc(OC)c(Br)c1)O2	2.6%	.
Cc1ccc(/C=C2\C(=O)ON=C2c2ccccc2)o1	2.0%	-9.9%
CS(=O)(=O)Nc1cccc(-c2nccc(-n3ccnc3)n2)c1	20.8%	.
CCn1cc(C(=O)NCC2CCCO2)c(=O)c2cc(S(=O)(=O)N3CCCCCC3)ccc21 (configuration not stated)	.	3.16µM*
CN(C)c1ccc(NC(=S)c2ccccn2)cc1	20µM*	-33.4%
O=C(N/N=C/c1cn(-c2ccccc2)nc1-c1cc2ccccc2o1)c1cccnc1	7.08µM*	-29.0%
O=C(O)C1Cc2c([nH]c3ccccc23)C(c2coc3ccccc3c2=O)N1 (configuration not stated)	3.7%	.
C=C[C@@H](C1=CC(=O)C(OC)=C(OC)C1=O)c1ccccc1	3.2%	.
c1ccc(-c2nnc(-c3ccccn3)nc2NC2CCCCC2)cc1	.	10µM*
CCN1C(=O)c2ccccc2S(=O)c2ccc(C(=O)N3CCCC3)cc21 (configuration not stated)	.	-10.2%[46.1 µM]
Cc1ccc(NC(=O)c2ccco2)c([N+](=O)[O-])c1	3.4%	13.2%
C/C(=N\NC(=S)NC1CCCCC1)c1cccs1	-1.9%	-52.2%
Cc1ccc(-c2ccc(/C=C3\C(=O)ON=C3c3ccccc3)o2)c([N+](=O)[O-])c1	.	7.94µM*
COc1cccc(-c2nc(NCCc3c[nH]c4ccc(OC)cc34)c3ccccc3n2)c1	25.1µM*	.
O=C(O)CCCN1C(=O)/C(=C\c2ccco2)SC1=S	0.7%	32.7%
O=C(N/N=C/c1ccc([N+](=O)[O-])o1)C(O)c1ccccc1 (configuration not stated)	0.8%[57.5 µM]	-20.5%
O=C(c1ccco1)N1CCC2(CCN(Cc3ccccc3)CC2)CC1	3.3%	.
CN(C)C(=O)c1ccc(-c2ccc3ncnc(NC4CCNCC4)c3c2)cc1	22.2%	.
CSc1nc(N)c2ncn([C@@H]3O[C@H](COP(=O)(O)OP(=O)(O)OP(=O)(O)O)[C@H](O)[C@H]3O)c2n1	-1.4%	4.2%[46.1 µM]
Cc1cc(C)c2nc(-c3ccccn3)cc(C(=O)Nc3ccc(S(=O)(=O)Nc4onc(C)c4C)cc3)c2c1	?	-56.3%
N#C/C(=N\Nc1cccc([N+](=O)[O-])c1)C(=O)c1ccc(Br)cc1	-7.0%	6.31µM*
O=C1NN(c2ccccc2)C(=O)/C1=C/c1ccc(-c2ccc(Cl)c(C(=O)O)c2)o1	-8.2%	-19.7%
COCC1=C2c3ccccc3[C@H](C[N+](=O)[O-])C(C(=O)OC)(C(=O)OC)C[C@@H]2n2c(=O)n(-c3ccccc3)c(=O)n2C1	-11.8%	.
CCCc1nc2c(=O)n(C)c(=O)nc-2n(C)n1	-0.1%	7.94µM*
SMILES	ERK EGF block	NPSR antag
CCn1cc(C(=O)NCC2CCCO2)c(=O)c2cc(S(=O)(=O)N3CCC(C)CC3)ccc21 (configuration not stated)	.	-10.9%[46.1 µM]
N#C/C(=C\c1ccc([N+](=O)[O-])o1)c1nc2ccccc2[nH]1	5.2%	3.98µM*
COc1ccc2[nH]cc(CCNc3nc(-c4ccoc4)nc4ccccc34)c2c1	34.6%	.
COc1ccc2c(c1)O[C@H](c1ccc3c(c1)OCO3)[C@@H](OC(=O)NS(=O)(=O)c1ccc(C)cc1)C2=O	-9.3%	.
Cc1nc2ccccc2nc1N/N=C/c1ccc(O)cc1	-4.6%[57.5 µM]	6.2%[7.67 µM]
CCc1c(C)nc2cc(-c3cc(OC)cc(OC)c3)nn2c1N1CCN(CCN2CCOCC2)CC1	7.5%	-16.3%
CCCc1ccc(Oc2cn[nH]c2-c2ccc(O)c(C)c2O)cc1	.	10µM*
CC(C)(C)Nc1oc(-c2ccccc2)nc1-c1cccc2ccccc12	-4.9%	.
CC(C)c1nc(N(C)S(C)(=O)=O)nc(-c2ccc(F)cc2)c1/C=C/C(O)CC(O)CC(=O)O (configuration not stated)	14.4%	.
COc1cccc2c1C(=O)c1c(O)c3c(c(O)c1C2=O)C[C@@](O)(C(=O)CO)C[C@@H]3O[C@H]1C[C@H](N)[C@H](O)[C@H](C)O1	28.2µM*	?
CC[n+]1ccccc1/C=C/c1ccc(N(C)C)cc1	-2.6%	-48.5%
Oc1ccc(Nc2nc3ccccc3nc2Nc2ccc(O)cc2)cc1	.	10µM*
CC[C@H](C)[C@@H](NC(=O)O[C@@H]1Cc2cc(OC)ccc2O[C@H]1c1cccc(OC)c1)C(=O)OC	4.3%	.
Cc1ccc(NC(=S)N/N=C/c2c(C)nn(-c3ccccc3)c2N2CCCC2)cc1	.	-13.2%[46.1 µM]
CCCCSc1cnn(-c2ccccc2)c(=O)c1SCCCC	7.0%	12.6µM*
C=C(C)C(=O)/C=C/CCC/C=C/C(=O)OCC	2.3%	.
Cc1cc(C)nc(NC(N)=NCCc2c[nH]c3ccccc23)n1	-5.8%	29.3%
O=C(NNc1ccccc1[N+](=O)[O-])Nc1ccc(Cl)c(Cl)c1	2.7%	-59.3%
CN(CCCNC(=O)c1cc2c(Cl)nc3ccccc3c2s1)Cc1ccccc1	25.1µM*	-20.3%
COc1ccccc1CN1CCCC2(CCN(C(=O)c3ccncc3)CC2)C1	-7.9%	.
CO[C@]1(NC(=O)Cc2cccs2)C(=O)N2C(C(=O)O)=C(COC(N)=O)CS[C@H]21	18.1%[25.7 µM]	.
Cn1nc(-c2ccccn2)nc2c(=O)n(C)c(=O)nc1-2	?	2.51µM*
O=P1(O)Oc2c(c(-c3ccccc3)cc3ccc4ccccc4c23)-c2c(-c3ccccc3)cc3ccc4ccccc4c3c2O1	-2.1%	.
Cc1ccc(-c2cc(-c3ccccc3)c3c(N)c(S(C)(=O)=O)sc3n2)cc1	.	-4.2%[46.1 µM]
O=[N+]([O-])c1ccc(N=Nc2c(Cl)cc(O)cc2Cl)cc1	?	7.94µM*
SMILES	ERK EGF block	NPSR antag
CCOc1ccc(-c2[nH]ncc2Oc2cccc(OC)c2)c(O)c1	.	-22.5%[46.1 µM]
Cc1ccc(S(=O)(=O)N2c3ccccc3-c3c(ssc3=S)C2(C)C)cc1	12.6µM*	-6.0%[46.1 µM]
O=C(c1cnccn1)N1CCC2(CC1)CN(c1ncccn1)C2	-8.6%	.
Nc1nc2ncc(=O)[nH]c2c(=O)[nH]1	8.8%	.
CCc1nnc(NC(=O)c2ccc3ccccc3n2)s1	21.0%	-44.1%
Cc1ccc(C#N)c(SCC(=O)Nc2nccs2)n1	3.3%	?
Cc1nn(C)cc1/C=N/NC(=S)Nc1ccccc1	.	2µM*
N#C/C(=C(/O)c1ccc([N+](=O)[O-])o1)c1nc2ccccc2[nH]1	-11.0%[57.5 µM]	-55.7%
COc1ccccc1CNc1ncncc1-c1ccoc1	26.5%	.
O=c1c(Cl)c(Cl)cnn1-c1ccccc1	2.7%	-19.0%[46.1 µM]
Cc1ccc2nc(/C(C#N)=C\c3ccc(N4CCOCC4)o3)[nH]c2c1	-3.6%	-9.2%
COC(=O)CSc1nc(N)c2c3c(sc2n1)CCCC3	.	-10.2%[46.1 µM]
O=C(Oc1ccc(Nc2ncnc3ccccc23)cc1)c1cccnc1	28.2µM*	6.3%
O=C(O)c1ccc(N=NNc2cccc([N+](=O)[O-])c2)cc1	-3.1%	-22.5%
CCN(CC)P(=O)(Nc1ccc(C)cc1Br)c1ccc(N(C)C)cc1NC(=O)c1ccco1 (configuration not stated)	4.5%	10µM*
N.N.N.N.N.N.N.N.N.N.N.N.N.N.O.O.[Cl-].[Cl-].[Cl-].[Cl-].[Cl-].[Cl-].[Ru].[Ru].[Ru]	15.8µM*	?

Assay outcomes from PubChem.
